The supplement of paper PMC10127200
Where a name gives a salt, the structure may show the parent alone.

Assays:
Test in all cases: Euclidean distance of Cell Painting phenotypic profile (signed KS, 77 features) to DMSO centroid (dimensionless distance); 5 or 10 uM (library dependent); higher = stronger phenotypic change vs DMSO (phenoactivity)
Settings in all cases: 48 h
[1] = system: 786-O
Summary of the method: (§1)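 Five cancer lines, together with a healthy fibroblast line, received library compounds for 48 h at a library-dependent 10 or 5 uM and 0.1% DMSO final. Harmony then derived 77 features from confocal 20X images (9 fields/well) of the stained cells, scoring each as a signed Kolmogorov-Smirnov statistic against same-plate vehicle wells. After plate-position correction, correlation weighting and replicate averaging at the top dose, phenoactivity was taken as each profile's Euclidean distance to the median vehicle profile.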

[2] = system: A549
Summary of the method: as §1

[3] = system: DU145
Summary of the method: as §1

[4] = system: FB
Summary of the method: as §1

[5] = system: HEPG2
Summary of the method: as §1

[6] = system: OVCAR4
Summary of the method: as §1

SMILES	Euclidean distance [1]	Euclidean distance [2]	Euclidean distance [3]	Euclidean distance [4]	Euclidean distance [5]	Euclidean distance [6]
COc1cc(C(C)=O)ccc1O [Apocynin]	0.601	1.23	0.921	0.872	1.6	0.864
CC(=O)c1ccc(S(=O)(=O)NC(=O)NC2CCCCC2)cc1 [Acetohexamide]	0.925	0.868	0.836	1.19	0.469	0.995
Cc1ccccc1N1CCN(CCc2nnc3n2CCCC3)CC1 [Dapiprazole Hydrochloride]	1.23	0.715	0.81	0.786	1.09	1.17
COc1ccnc(C[S+]([O-])c2nc3cc(OC(F)F)ccc3[nH]2)c1OC (stereo unspecified) [Pantoprazole]	1.16	0.522	0.784	0.822	1.62	1.62
CCN1CCCC1CNC(=O)c1cc(S(=O)(=O)CC)c(N)cc1OC (stereo unspecified) [Amisulpride]	1.04	0.717	1.15	1.07	0.566	1.01
CC(=O)[C@]1(O)Cc2c(O)c3c(c(O)c2[C@@H](O[C@H]2C[C@H](N)[C@H](O)[C@H](C)O2)C1)C(=O)c1ccccc1C3=O [Idarubicin HCl]	5.7	4.85	4.5	4.44	5.24	6.18
Cn1c(N2CCCCS2(=O)=O)nc(C(=O)NCc2ccc(F)cc2)c(O)c1=O	3.24	2.86	4.79	2.83	3.37	3.36
COCCCN1CCC(NC(=O)c2cc(Cl)c(N)c3c2OCC3)CC1 [Prucalopride Succinate]	0.846	1.22	1.04	1.4	0.733	1.47
C=CCCCCCCCCC(=O)[O-].C=CCCCCCCCCC(=O)[O-].[Zn+2] [Zinc Undecylenate]	1.22	2.06	1.09	1.1	0.358	1.9
CC(=O)Nc1cccc2c1c(Sc1ccc(Cl)cc1)c(C)n2CC(=O)O	0.872	0.72	1.15	0.772	0.51	0.868
CN(C)c1cc(CNCC(C)(C)C)c(O)c2c1C[C@H]1C[C@H]3[C@H](N(C)C)C(O)=C(C(N)=O)C(=O)[C@@]3(O)C(O)=C1C2=O [Omadacycline tosylate]	1.25	0.879	1.21	1.14	0.757	1.46
CN[C@H]1CN(c2ccc3c(=O)c(C(=O)O)cn(-c4nccs4)c3n2)C[C@@H]1OC [Voreloxin (SNS-595) hydrochloride]	3.32	3.76	2.41	3.35	2.43	3.8
CC(C)(C)[N+]([O-])=Cc1ccc(S(=O)(=O)O)cc1S(=O)(=O)O	1.04	1.8	0.995	1.52	1.43	1.57
CCN1CCN(c2ccc(Nc3cc(N(C)C(=O)Nc4c(Cl)c(OC)cc(OC)c4Cl)ncn3)cc2)CC1 [BGJ398 (NVP-BGJ398|Infigratinib)]	3.87	4	2.87	3.62	2.39	4.1
COC(=O)[C@H](c1ccccc1Cl)N1CCc2sccc2C1 [Clopidogrel]	2.53	2.3	2.44	2.99	1.3	2.4
O=NN(CCCl)C(=O)NC1CCCCC1 [Lomustine]	0.894	0.833	0.869	1.05	0.457	1
OC[C@H]1O[C@@H](Oc2cc(O)cc(/C=C/c3ccc(O)cc3)c2)[C@H](O)[C@@H](O)[C@@H]1O [Polydatin]	1.21	2.03	1.22	0.978	0.886	1.3
c1ccc2c(CC3=NCCN3)cccc2c1 [Naphazoline HCl]	1.23	0.672	1.11	0.693	0.599	0.531

SMILES	Euclidean distance [1]	Euclidean distance [2]	Euclidean distance [3]	Euclidean distance [4]	Euclidean distance [5]	Euclidean distance [6]
CCCCc1ncc(/C=C(\Cc2cccs2)C(=O)O)n1Cc1ccc(C(=O)O)cc1 [Eprosartan Mesylate]	0.683	0.706	1.64	0.647	1.3	1.44
OCCN(CCO)c1nc(N2CCCCC2)c2nc(N(CCO)CCO)nc(N3CCCCC3)c2n1 [Dipyridamole]	1.24	0.954	1.33	0.963	0.833	0.968
CN(C)C/C=C/C(=O)Nc1cc2c(Nc3ccc(F)c(Cl)c3)ncnc2cc1O[C@H]1CCOC1 [Afatinib (BIBW2992) Dimaleate]	4.65	3.63	5.93	5.45	4.62	4.49
CNC[C@H](O)c1cccc(O)c1 [Phenylephrine HCl]	1.46	0.809	0.788	1.34	0.549	0.844
NCc1ccc(S(N)(=O)=O)cc1 [Mafenide hydrochloride]	1.35	0.84	0.784	0.654	0.629	1.46
N#C/C(=C\c1ccc(O)c(O)c1)C(=O)NCc1ccccc1 [AG-490 (Tyrphostin B42)]	1.55	1.52	1.17	1.34	0.804	0.729
CC1(C)CC[C@]2(NC(=O)C(C)(F)F)CC[C@]3(C)[C@H](C(=O)C=C4[C@@]5(C)C=C(C#N)C(=O)C(C)(C)[C@@H]5CC[C@]43C)[C@@H]2C1 [Omaveloxolone (RTA-408)]	6.36	4.96	6.92	7.18	5.59	6.32
N#Cc1ccc(C2CCCc3cncn32)cc1 (stereo unspecified) [Fadrozole]	1.22	0.722	0.93	1.38	0.631	0.866
NC(CO)C(=O)NNCc1ccc(O)c(O)c1O (stereo unspecified) [Benserazide HCl]	1.18	0.748	0.938	0.967	0.666	1.39
CC(=O)Nc1ncc([N+](=O)[O-])s1 [Nithiamide]	0.999	0.607	0.822	0.606	2.08	0.885
CCN(CC)CCOC(=O)c1ccc(N)cc1Cl [Chloroprocaine HCl]	0.962	0.947	0.943	0.861	0.503	1.07
CCCCCOC(=O)Nc1nc(=O)n([C@@H]2O[C@H](C)[C@@H](O)[C@H]2O)cc1F [Capecitabine]	1.77	0.754	1.15	0.899	0.821	1.23
O=C(OCCOCCO)c1ccccc1Nc1cccc(C(F)(F)F)c1 [Etofenamate]	0.974	0.683	1.59	1.79	0.744	0.722
C[C@@H](O)[C@H]1C(=O)N2C(C(=O)O)=C(S[C@@H]3CN[C@H](CNS(N)(=O)=O)C3)[C@H](C)[C@H]12 [Doripenem]	0.636	0.801	0.812	1.15	0.434	1.45
CC(C)CC(N)=O [Isovaleramide]	1.41	1.09	0.731	0.571	1.21	1.81
C=CC(=O)Nc1cc2c(Nc3ccc(F)c(Cl)c3)ncnc2cc1OCCCN1CCOCC1 [Canertinib (CI-1033)]	1.57	2.51	1.4	1.25	0.69	2.05
CC(=O)OCC(=O)NCCCOc1cccc(CN2CCCCC2)c1 [Roxatidine Acetate HCl]	1.32	0.853	0.769	0.72	0.711	0.763
O=C(O)c1ccc(N2C(=O)/C(=C\c3ccc(-c4ccc([N+](=O)[O-])cc4)o3)C=C2c2ccccc2)cc1	0.841	1.23	0.74	0.72	1.83	0.995
